Data as given in the supplement of paper PMC11732987, “Enantioselective OTUD7B fragment discovery through chemoproteomics screening and high-throughput optimisation” (Communications Chemistry, 2025).

target: EIF3H (UniProt O15372); assay: log2 ratio of Biotin-Ahx-Ub-VS probe labelling (fragment/DMSO); higher = less target engagement (more negative = stronger competition), active = hit call of the paper (q ≤ 0.05, log2 ratio ≤ -1); conditions: compound concentration: 200 uM; treatment time: 3 h
Procedure, shortened: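 Labelled DUBs were enriched with NeutrAvidin, digested with LysC and trypsin, and run by diaPASEF LC-MS/MS. The labelling used Biotin-Ahx-Ub-VS at 0.5 µM final for 1 h on HEK293T lysate (495 µg per sample) previously treated in triplicate with fragment at 200 µM or vehicle for 3 h. Values are average log2 fragment/vehicle ratios by unpaired t-test on global-median-normalised Spectronaut quantities of proteins with ≥2 unique peptides.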

EIF3H, sequence (O15372 whole entry, the tested form may be a part): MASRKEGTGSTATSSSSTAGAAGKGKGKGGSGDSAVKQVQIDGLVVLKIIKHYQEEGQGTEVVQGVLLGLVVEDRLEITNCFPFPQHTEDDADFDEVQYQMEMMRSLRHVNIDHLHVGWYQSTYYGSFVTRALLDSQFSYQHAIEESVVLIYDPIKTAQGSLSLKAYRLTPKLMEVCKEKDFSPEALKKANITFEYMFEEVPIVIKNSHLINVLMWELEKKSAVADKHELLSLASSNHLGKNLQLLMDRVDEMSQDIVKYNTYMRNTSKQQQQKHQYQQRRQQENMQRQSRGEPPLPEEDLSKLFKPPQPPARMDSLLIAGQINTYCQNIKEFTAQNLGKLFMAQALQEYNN

log2 ratio of Biotin-Ahx-Ub-VS probe labelling, inactive:
CC(NC(=O)CCl)c1cnn(C2CC2)c1 (stereo not given) 0.172
Cc1nc(-c2cccc(NC(=O)CCl)c2)cs1 0.167
Cn1cc(CN(Cc2ccc(Cl)cc2)C(=O)CCl)cn1 0.132
O=C(CCl)NCc1cccc(F)c1 0.138
CC(=O)C1CCCCN1C(=O)CCl (stereo not given) 0.304
CC(NC(=O)CCl)c1cc2n(n1)CCCC2.Cl (stereo not given) 0.193
CCN(C(=O)CCl)C1CCCCC1 0.022
O=C(CCl)Nc1ccccc1C(F)(F)F 0.185
Cc1ccc(-c2nnc(C)[nH]2)c(NC(=O)CCl)c1 0.0246
O=C(CCl)NC1CCC(C(F)(F)F)CC1 (stereo not given) -0.225
Cc1ccc(C)c(NC(=O)CCl)c1 0.0185
CC(O)CC1CCN(C(=O)CCl)CC1 (stereo not given) 0.247
Cc1c(NC(=O)CCl)c(=O)n(-c2ccccc2)n1C 0.333
Cc1ncc2c(n1)CCN(C(=O)CCl)C2 0.129
Cc1conc1C1CN(C(=O)CCl)C1 0.138
Cc1ccc(CC(NC(=O)CCl)c2ccccn2)cc1.Cl (stereo not given) 0.165
O=C(CCl)N1CCC(c2nc3ccccc3o2)CC1 0.264
Cc1cc(C2CCCN2C(=O)CCl)nn1C.Cl (stereo not given) -0.0784
O=C(CCl)Nc1cc2c(cc1Cl)OCCO2 0.0273
O=C(CCl)N1CCC(C(O)c2ccc(F)cc2)CC1 (stereo not given) 0.17
Cc1nc(CN2CCCN(C(=O)CCl)CC2)no1.Cl 0.122
Cc1cccn2cc(CCNC(=O)CCl)nc12.Cl 0.00132
O=C(CCl)N1CCOC(CCc2ccccc2)C1 (stereo not given) 0.0677
O=C(CCl)N1CCOCCC1c1ccccc1 (stereo not given) 0.204
O=C(CCl)N[C@H]1CC[C@@H](CO)CC1 0.0529
O=C(CCl)N1CCOC2(CCC2)CC1 0.0846
CC(NC(=O)CCl)c1ccc2[nH]ncc2c1 (stereo not given) -0.275
CN(C)C(=O)c1ccc(CNC(=O)CCl)cc1 0.092
Cc1cnc2[nH]cc(CCNC(=O)CCl)c2c1 0.13
Cl.Cn1nccc1C(NC(=O)CCl)c1ccccc1 (stereo not given) 0.106
Cc1cccc(NC(=O)CCl)c1C 0.00998
Cc1nnc(C(NC(=O)CCl)c2ccccc2)n1C (stereo not given) 0.24
O=C(CCl)NC1CCC2(CC1)OCCO2 0.0155
Cc1cccc2nc(CCNC(=O)CCl)cn12.Cl -0.726
N#Cc1ccc(Cl)cc1NC(=O)CCl 0.269
